# Assay outcomes (PubChem)
# CendR NRP1 mod: modulators of CendR peptide binding to human neuropilin-1; O14786; FAM-RPARPAR peptide binding to NRP-1, fluorescence polarization; inhibition, % at 25 µM; hit rate 0.85% among 360,000;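 active = inhibition or corrected inhibition above about 18%, plus a signal ratio from 0.5 to 1.5, limit read from the data, passing the limit was not always enough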
# SKN-1 inh: C. elegans SKN-1 inhibition | hit rate 0.49% among 360,000 | AID 624304 | inhibition, % at 21.8 µM | C. elegans VP596 Pgst-4::GFP/RFP ratio, acrylamide-induced, 24 h;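 active = interference check ratio from 0.5 to 1.5 plus GFP to RFP signal ratio inhibition reaching or exceeding a fixed threshold, cut at about 30% in these data, passing the limit was not always enough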
# MEKK3 PB1 HTS: raises or lowers MEK5 binding to the human MEKK3 PB1 domain | binding response (% of control), % at 10 µM | hit rate 1.4% among 290,000 | bead-based flow cytometry, Alexa488-MEK5 binding to MEKK3; actives lie on both sides; 0 = blocked by unlabeled MEK5, 100 = vehicle;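 active = binding response more than 3 SD above or below the average of its plate-row segment, actives on both sides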;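 note: Alexa488 bead fluorescence after subtracting the streptavidin-only scavenger bead signal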
# MEKK2mut PB1 HTS: signal of MEK5 binding to mutant human MEKK2 PB1 domain; percent response, % at 10 µM; hit rate 0.35% among 290,000; bead flow cytometry, Alexa488-MEK5 binding to MEKK2 mutant; AID 1530; in the data active = percent response above about 24%, passing the limit was not always enough
# MEKK2wt PB1 HTS: raises or lowers MEK5 binding to wildtype human MEKK2 PB1 domain; hit rate 1.1% among 290,000; Q9Y2U5; binding response (% of control), % at 10 µM; bead flow cytometry, Alexa488-MEK5 binding to MEKK2 WT; actives lie on both sides; in the data active = binding response below about 67% or above about 130%
# * = called active by the depositor; nt = no result given; [ ] = dose if it differs, or a comment. This is a sample that favours compounds with a hit; in the whole collection about 3.2% have one here.
SMILES,CendR NRP1 mod,SKN-1 inh,MEKK3 PB1 HTS,MEKK2mut PB1 HTS,MEKK2wt PB1 HTS
Cc1cccc(C)c1N/C=C/c1onc(C)c1[N+](=O)[O-],-10,-6,102,2,102
CN1C(=O)C(N=Nc2ccc([N+](=O)[O-])cc2)SC1=S (stereo not drawn),-12,96*,nt,nt,nt
CCc1ccc2oc(-c3cccc(NC(=O)c4cccnc4)c3)nc2c1,-9,-6,104,-1,103
Cc1ccccc1NS(=O)(=O)c1ccc(C(=O)NCC(C)(C)N2CCOCC2)cc1,-2,10,nt,nt,nt
CC1(C)Cc2c(sc3ncnc(NNC(=S)NCc4ccccc4)c23)CO1,-91,-8,132*,0,108
COc1ccc(Br)c(Cn2c(C)c(C(=O)NCCC#N)sc2=O)c1,1,-14,nt,nt,nt
COc1ccc(C(=O)CSc2nnc3ccc(-c4ccccn4)nn23)cc1,4,-23,64,-27,62
CCCC(C(=O)Nc1ccc(S(=O)(=O)N2CCOCC2)cc1)c1ccccc1 (stereo not drawn),-8,37*,nt,nt,nt
CN(Cc1ccccc1)C(=O)[C@@H]1CCCN1C(=O)[C@@H]1CCCN1C(=O)c1cccc(Cl)c1,22*,27,nt,nt,nt
O=C1[C@H]2[C@H](C=CC[C@H]2C(=O)N2CCN(c3ccccc3)CC2)CCN1Cc1ccccc1,28*,17,88,-1,97
COCOCCn1cc(CN2CCS(=O)(=O)N(Cc3ccc(-c4ccc(Cl)nc4)cc3)C(C(C)C)C2=O)nn1 (stereo not drawn),8,-12,nt,nt,nt
Cn1c(-c2sc3cc(C(F)(F)F)cnc3c2-c2ccccn2)n[nH]c1=S,25*,-4,109,7,105
CCCN1CCN(CCCNC(=O)Cn2cc3c(n2)CCCC3)CC1,0,-13,98,2,97
CC1C=CCC2C(=O)N(c3ccc(OC(=O)c4cccs4)cc3)C(=O)C12 (stereo not drawn),-4,0,99,-6,92
COc1ccc(C(C(=O)NC(C)(C)C)N(C(=O)CCC(=O)Nc2cc(C)on2)c2ccc(C)c(C)c2)cc1 (stereo not drawn),4,-6,99,3,98
Cc1cc(O)c(C(C)C)cc1NC(=O)Nc1ccc([N+](=O)[O-])cc1,-4,44*,nt,nt,nt
C=CCN1CC(=O)N2C(c3ccccc3)c3[nH]c4ccccc4c3C[C@H]2C1=O (stereo partly drawn),4,-19,101,-4,99
N#Cc1cccc(C=C(C(=O)c2ccccc2)c2ccccc2)c1,-22,3,nt,nt,nt
CCN(CC)C(=S)Sc1c(-c2ccccc2)c2cc(Cl)ccc2[nH]c1=O,6,35*,nt,nt,nt
CCOC(=O)c1sc(Nc2ccc(Br)cc2)nc1C,-2,22,107,5,-4.0*
CC(=O)N1CCN(c2cc(N3CCCC3)c(F)cc2[N+](=O)[O-])CC1,9,7,106,1,105
COc1cc(C(=O)N2CCN(c3ccc([N+](=O)[O-])cc3)CC2)ccc1OCc1c(C)noc1C,19*,3,96,-5,94
Cn1c(SCc2nc3ccccc3s2)nnc1-c1cccs1,44*,7,nt,nt,nt
Cc1ccc(/C=C2\C(=N)N3N=C(CC(=O)N4CCOCC4)SC3=NC2=O)o1,-28,3,101,4,104
COc1ccc(S(=O)(=O)N/N=C\c2ccc3c(c2)OCO3)c(OC)c1,30*,0,98,-1,103
SMILES,CendR NRP1 mod,SKN-1 inh,MEKK3 PB1 HTS,MEKK2mut PB1 HTS,MEKK2wt PB1 HTS
CN(Cc1ccccc1)CC(O)COc1ccc(CNCc2nccn2C)cc1 (stereo not drawn),20,7,99,8,114
CC(C)C[C@@H]1COc2cccc(N3CCN(Cc4ccccc4F)CC3)c2S(=O)(=O)N1,5,-3,nt,nt,nt
Cc1ccc2sc(N(CCCN(C)C)C(=O)CCS(=O)(=O)c3ccccc3)nc2c1C,12,-9,107,16,151*
C=CCn1nnnc1SCC(=O)Nc1cccc(C(F)(F)F)c1,1,1,104,7,111
OCC(CO)c1cnnc2ccccc12,-15,22,nt,nt,nt
CC1CCCC(NC(=O)CN(C)CC(=O)Nc2cccc(F)c2)C1C (stereo not drawn),-12,4,nt,nt,nt
COc1ccc(C(=O)N2N=C(c3cccs3)CC2c2ccccc2O)cc1 (stereo not drawn),-9,-1,95,-15,85
C=C(C)COc1ccc(-c2[nH]ncc2-c2ccccc2)c(O)c1,25*,-8,95,-1,94
CCOc1ccc2nc(NC(=O)c3ccc(S(=O)(=O)N4CCOCC4)cc3)sc2c1,-14,35*,nt,nt,nt
CC(=O)Nc1ccc(Oc2cc(C#N)c(C#N)cc2N2CCCCCC2)cc1,1,26,105,5,107
Cc1cccc(NC2=NCC(=O)N2Cc2ccccc2)c1,6,-22,97,-1,99
COCOCCn1cc(CN2CCS(=O)(=O)N(Cc3ccc(-c4ccncc4)cc3)C(CC(C)C)C2=O)nn1 (stereo not drawn),-12,0,nt,nt,nt
Nc1ccc2oc(-c3ccccn3)nc2c1,-4,-2,103,5,109
Oc1ccccc1C=NCCN=Cc1ccccc1O,1,-3,104,2,93
N/C(=N\OC(=O)c1cccc(Br)c1)c1ccncc1,-1,46*,91,1,101
COc1n[nH]c2nncnc12,28*,2,97,-1,104
CCc1ccc(OCC(=O)O/N=C(\N)Cc2ccc([N+](=O)[O-])cc2)cc1,-3,-5,102,-2,98
COC(=O)c1[nH]c(C)c(/C(O)=C2\C(=O)C(=O)N(CCCN3CCOCC3)C2c2ccccn2)c1C (stereo not drawn),0,38*,99,4,105
Cc1ccc(-n2c(-c3ccco3)nc3c(cnn3-c3ccc(C)cc3)c2=O)cc1,35*,-7,114,6,106
CCc1ccc2nc3sc(C(=O)N4CCc5ccccc54)c(N)c3cc2c1,nt,nt,103,59*,87
O=C1c2cccnc2C(=O)N1Cc1ccc(S(=O)(=O)N2CCOc3ccccc32)cc1,12,7,99,-2,99
CCCn1c(C(C)Nc2nc(-c3ccc(Cl)c([N+](=O)[O-])c3)cs2)nc2cc(Cl)c(N3CCCCC3)cc21 (stereo not drawn),-1,-6,103,0,95
OC(c1cc(-c2ccc(Cl)cc2)nc2ccccc12)C1CCCCN1 (stereo not drawn),12,-6,115,59*,155*
COc1ccc(Cc2nc(-c3ccc(Cl)cc3)no2)cc1,-1,35*,102,1,106
